Screening results deposited in PubChem by National Center for Advancing Translational Sciences (NCATS).
An excerpt weighted towards active compounds, which were near 10% of everything screened.
Six1-Eya2 blk: Six1/Eya2 interaction inhibition; activity change, % (test concentration not listed); AID 651725; AlphaScreen GST-Six1/His-Eya2 binding, biochemical; active compounds read low; actives 0.56% (n = 360,000); Q15475+O00167; in the data active = activity change below about -65%; inconclusive = mostly about -30% to -63%; note: % is set by controls: 0 for no effect and ±100 for the full control effect
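Six1/Eya2 binding was read as AlphaScreen signal after compounds were pinned into GST-Six1 plus His-tagged Eya2 (5X stock 250/500 nM) in pH 8.0 Tris/NaCl/TCEP buffer, beads added, then incubated 1 h, 37 C, dark.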
HP1b chromo inh: inhibitors of HP1-beta chromodomain binding to methylated histone tails; AID 540317; actives 0.56% (n = 390,000); AlphaScreen HP1-beta / biotin-H3K9me3 peptide binding; Potency, µM (top dose mostly 114 µM), for inactives: at the highest dose activity change, negative = inhibition, most hits filed as inhibitors; note: potency is the fitted concentration of half-maximal effect; nearly all actives have a fitted effect of over 70% in size
Target sequence (P83916 whole entry, looked up): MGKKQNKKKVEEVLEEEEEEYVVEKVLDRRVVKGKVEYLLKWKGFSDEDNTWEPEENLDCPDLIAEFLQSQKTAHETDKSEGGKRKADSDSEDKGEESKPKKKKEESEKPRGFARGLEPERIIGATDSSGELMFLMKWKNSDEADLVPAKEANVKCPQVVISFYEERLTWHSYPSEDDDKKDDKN
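HP1-beta protein (50 nM final) preincubated 30 min at room temperature with biotinylated H3(1-18)K9me3 peptide (50 nM) in PBS pH 7.4, 0.01% Tween-20, then compound added for 30 min. AlphaScreen streptavidin donor/nickel chelate acceptor beads (10 ug/mL final), 30 min dark, luminescence read.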
JMJD2A Tudor: JMJD2A Tudor domain (human) inhibition | O75164 | AlphaScreen JMJD2A-Tudor / H3K4me3 peptide binding | Potency, µM (titrated, usually from 114 µM), inactives show top-dose activity change, negative = inhibition, hits mostly inhibitors | actives 4.4% (n = 390,000) | AID 504339; note: potency is the fitted concentration of half-maximal effect; % is set by controls: 0 for no effect and ±100 for the full control effect; nearly all actives have a fitted effect of over 50% in size
BAZ2B block: BAZ2B (human) inhibition. Q9UIF8. AlphaScreen BAZ2B-H3K14Ac peptide displacement. Potency, µM (top dose mostly 114 µM), for inactives: at the top dose activity change, negative = inhibition, actives largely listed as inhibitors. actives 4.4% (n = 360,000); note: potency is the fitted concentration of half-maximal effect; % is set by controls: 0 for no effect and ±100 for the full control effect; nearly all actives have a fitted effect of over 60% in size
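Compounds, titrated to a top concentration of 110 uM, were incubated 30 min at room temperature with preformed BAZ2B/acetyl-K14 H3 peptide complex (50 nM each). Proximity signal was measured by AlphaScreen after 20 min with beads.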
G9a block: inhibitors of human histone lysine methyltransferase G9a; actives 8.8% (n = 350,000); Potency, µM (highest dose often 102 µM), for inactives: top-dose activity, negative = inhibition, usual class: inhibitors; G9a H3K9 monomethylation, AlphaScreen, 2 h; note: potency is the fitted concentration of half-maximal effect; % is set by controls: 0 for no effect and ±100 for the full control effect; nearly all actives have a fitted effect of over 75% in size
Target sequence (Q96KQ7 913-1193 limits assumed): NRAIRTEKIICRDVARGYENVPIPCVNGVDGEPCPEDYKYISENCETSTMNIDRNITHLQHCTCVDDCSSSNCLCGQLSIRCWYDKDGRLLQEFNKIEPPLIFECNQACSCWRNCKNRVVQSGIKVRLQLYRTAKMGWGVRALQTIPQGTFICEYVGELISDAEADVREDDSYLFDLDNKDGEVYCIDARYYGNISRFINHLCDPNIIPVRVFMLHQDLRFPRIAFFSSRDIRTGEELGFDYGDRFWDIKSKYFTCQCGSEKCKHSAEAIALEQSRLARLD
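G9a (20 nM) preincubated 15 min RT with compounds, then 500 nM biotinylated H3K9 peptide and 20 uM SAM added; 2 h RT reaction. Monomethyl-H3K9 product detected by AlphaScreen with anti-H3K9me1 antibody, streptavidin donor and anti-rabbit IgG acceptor beads.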
CtBP-E1A blk: blocks the CtBP interaction with E1A; AlphaScreen GST-E1A/His-CtBP binding, 1536-well; active compounds read low; activity change, % (concentration not given with the values); actives 0.49% (n = 340,000); in the data active = activity change below about -65%; inconclusive = mostly about -30% to -63%; note: % is set by controls: 0 for no effect and ±100 for the full control effect
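AlphaScreen with 125 nM GST-E1A and 125 nM His-CtBP (5X stocks) in Tris pH 8.0, 300 mM NaCl, BSA, Tween 20, TCEP. Compounds preincubated 2 h at 37 deg C, then glutathione donor/nickel acceptor beads added for 1 h at 37 deg C in dark.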
An asterisk follows results filed as active; ? = inconclusive; / = no result given; ! = a repeat was not active; [ ] = remark or other dose. Unless noted, calls come from the whole dose curve; as a rule, active = well fitted inhibition curve with a large enough effect; inconclusive = small, poorly fitted or top-dose-only effect; inactive = no such curve, though single readings can be large or run the other way.

SMILES	Six1-Eya2 blk	HP1b chromo inh	JMJD2A Tudor	BAZ2B block	G9a block	CtBP-E1A blk
CCc1cccc(CC)c1-n1nnc2c(sc3nc(C)cc(C)c32)c1=O	/	10%	-31%	-1%	7%[59 µM]	/
CCOc1ccccc1NC(=O)CSc1c(C)cnc2c1c(=O)n(C)c(=O)n2C	/	40%	-10%	-1%	10%[59 µM]	/
O=C(c1csnn1)N1CCC2(CCCN(c3ccc(-c4ccccc4)cc3)C2)CC1	/	/	/	/	5%[12.7 µM]	/
CSc1ccccc1NC(=O)CN(C)Cc1ccc(Br)cc1	20	120%	78%	79%	135%	20
O=C(NNC(=S)NC(=O)c1ccccc1)c1cccnc1	-2	17%	-18%	-2%	22µM*	/
COc1cccc(C(c2sc3nc(-c4ccco4)nn3c2O)N2CCC(O)CC2)c1 (stereo not drawn)	/	89%	-11%	5%	?	/
Cc1ccc(S(=O)(=O)Nc2cc3c(cc2NCc2ccccc2)n(C)c(=O)n3C)cc1	/	?	?	-31%	16µM*	/
O=C(Cc1ccccc1)N/N=C/c1cccn1-c1ccc([N+](=O)[O-])cc1	?	?	-33%	25µM*	7.1µM*	-21
CCOc1ccc(/C=C\c2nc(O)c([N+](=O)[O-])c(=O)[nH]2)cc1OCC	-1	14%	11%	-15%	?	0
Cc1cc(C)c2oc(-c3ccc(C)c(NC(=O)/C=C/c4ccco4)c3)nc2c1	/	?	56µM*	?	10µM*	/
COCCCN=C1NN=C(c2cc(C)n(Cc3ccco3)c2C)CS1	-3	-3%	?	?	?	1
Cc1ccc2c(=O)cc(C(=O)Nc3c(C)n(C)n(-c4ccccc4)c3=O)oc2c1	/	27%	-3%	-6%	?	/
COc1ccc(CNC(=O)C(CC(C)C)NS(=O)(=O)c2ccc3c(c2)CCN3C(C)=O)cc1 (stereo not drawn)	/	39%	3%	/	9%[59 µM]	/
Cc1nnc(N/N=C/c2cccc(OCc3ccc(Cl)c(Cl)c3)c2)n1N	-10	-5%	?	?	10µM*	13
CC1CN(CCCCOc2ccc(Cl)c3ccccc23)CC(C)O1 (stereo not drawn)	-4	-33%	11µM*	?	/	3
O=C(Nc1nc(-c2ccccn2)cs1)c1ccc2c(c1)OCCO2	-82*	45%	56µM*	22µM*	-26%	?
O=C(Nc1nnc(S(=O)(=O)N2CCCCCC2)s1)c1ccc(Br)cc1	4	?	?	-39%	14µM*!	-9
N#Cc1ccccc1Cn1c(SCC(=O)Nc2ccc(F)cc2)nc2ccccc21	/	29%	16%	-3%	11%[59 µM]	/
CC(C)C1Nc2c(O)cc(Cl)c([N+](=O)[O-])c2C2C=CCC21 (stereo not drawn)	-13	?	40µM*	25µM*	25µM*	-17
CC(c1ccco1)N(C)c1ncnc2ccc(-c3ccc4c(c3)OCO4)cc12 (stereo not drawn)	/	/	-22%	/	/	/
O=C(NCCCN1CCOCC1)c1ccc2c(c1)N(Cc1ccc(F)cc1)CCS2	-12	19%	?	?	45µM*	-18
CCOC(=O)CSc1nc(N)c(C(=O)Nc2ccc(N(C)C)cc2)s1	-27	?	40µM*	50µM*	16µM*	-24
Cc1cc(OC(C)C(=O)N(Cc2ccco2)Cc2ccccc2F)cc(C)c1Cl (stereo not drawn)	/	36%	-2%	29%	28%[59 µM]	/
CCOc1ccccc1-n1c(C)cc(C=O)c1C	-24	-2%	-31%	-32%	25%[12.7 µM]	9
COc1ccc([N+](=O)[O-])cc1/C=N/Nc1nn[nH]n1	-8	16%	-6%	?	45µM*	-28
SMILES	Six1-Eya2 blk	HP1b chromo inh	JMJD2A Tudor	BAZ2B block	G9a block	CtBP-E1A blk
CCOc1cccc(/C=N/NC(=O)c2ccc3c(c2)OCCO3)c1O	?	-15%[57 µM]	?	4%	-6%	-87*
O=C(NC(=S)Nc1ccc(CN2CCOCC2)cc1)c1ccc([N+](=O)[O-])cc1Cl	-2	-7%	-31%	?	50µM*	-20
CCOC(=O)c1c(C)[nH]c(C2=NNC(=Nc3ccc(OCC)cc3)SC2)c1C	?	?	56µM*	50µM*	?	-1
CCCC(=O)Nc1ccc(NC(=S)NC(=O)c2cccs2)cc1	?	39%	-12%	?	32µM*	-3
O=C(Nc1nnc(S(=O)(=O)N2CCCc3ccccc32)s1)c1ccc(Cl)cc1	/	-7%	-26%	-22%	?	/
O=C(O)CN1C(=O)/C(=C/c2ccc(N3CCCCC3)o2)SC1=S	?	?	?	35µM*	25µM*	-3
Cc1c(C=O)c2ccccn2c1C(=O)c1ccccc1Cl	-22	13%	-14%	3%	8%[2.33 µM]	-13
CCc1nnc(NC(=O)CSc2nccn2Cc2ccc(Cl)cc2)s1	/	19%[57 µM]	-35%	-14%	-1%[59 µM]	/
CC1=C(C#N)c2nc(N)c(C#N)c(C)c2/C1=C\c1ccc(-c2ccccc2C(=O)O)o1	?	45µM*	35µM*	13µM*	7.9µM*	-12
Cc1cn2c(=O)cc(COc3ccc(NC(=O)c4ccccc4C)cc3)nc2s1	/	58%	-22%	3%	20%[59 µM]	/
CCOCCCNC(=O)/C(C#N)=C/c1cc(Br)c(O)c(Br)c1	-4	2%	-12%[11.4 µM]	-12%	-10%	17
Cc1ccc(Nc2nnc(SCC(=O)Nc3cccc(S(=O)(=O)N4CCCCC4)c3)s2)cc1	-13	14%	-28%[57.1 µM]	-20%	40µM*	-6
Cc1noc(-c2ccccc2OCC(=O)Nc2ccccc2[N+](=O)[O-])n1	/	34%	-25%	-24%	?	/
Cc1cc(/C=C2\C(=O)NN(c3ccccc3)C2=O)c(C)n1-c1ccccc1O	6	36%	-6%	-1%	1%[59 µM]	/
O=c1cc(O)nc(SC23CC4CC(CC(C4)C2)C3)[nH]1	1	16%	-35%	-35%	45µM*	2
COc1ccc(C2C(C(C)=O)=C(O)C(=O)N2c2nccs2)c(OC)c1 (stereo not drawn)	0	46%	-2%	?	40µM*	/
Cc1sc2ncnc(SC(C)C(=O)N3c4ccccc4Sc4ccccc43)c2c1C (stereo not drawn)	-15	36%	-21%	-14%	-31%	-1
N#CC1=C(N)NC(=S)C(C(N)=O)C1c1ccccc1F (stereo not drawn)	-8	9%	-29%	-15%	50µM*	-1
